Compound activity (PubChem)
Many of the other results were omitted from the sample, so hits are more common in it than they were.
RmlCD inh mix = mixture blocks RmlC and RmlD coupled enzyme activity; actives 0.39% (n = 110,000); RmlC/RmlD coupled enzyme inhibition, 384-well mixture HTS; inhibition, % at 5.5 µM; AID 1532; in the data active means inhibition above about 30%, passing the limit was not always enough; inconclusive means no clear call, values can overlap the other calls
RT RNaseH block = inhibitors of HIV-1 reverse transcriptase RNase H | P04585 | RT-RNase H RNA/DNA duplex cleavage, fluorescence | inhibition, % at 10 µM | actives 1.9% (n = 65,000) | AID 565; in the data active means inhibition above about 50%
RmlCD artifact = counter-screen for RmlC/RmlD inhibitors: fluorescence artifact. shares compounds with RmlCD inh mix. RmlC/RmlD assay fluorescence artifact counter-screen. actives 96% (n = 360). AID 1696. calls only; call rule not given here;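 further: compound alone with no enzyme and no substrates present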
Numbers stand for hits; . = inactive; ? = inconclusive; / = not tested or not shown; + = active, no number.

SMILES	RmlCD inh mix	RT RNaseH block	RmlCD artifact
N#Cc1cc2c(nc1SCC(=O)N1CCOCC1)CCCCC2	.	/	/
O=C(CN1CCCC1)Nc1ccc(-c2nc3cc(NC(=O)CN4CCCC4)ccc3o2)cc1	46.1	.	+
CCn1c(NN)nc2sc3c(c2c1=O)CCC3	.	/	/
N#Cc1nc(-c2cccs2)oc1NCC1CCCO1 (configuration not stated)	107.4	.	+
O=C(NNC(=O)c1cc(-c2ccco2)nc2ccccc12)c1ccccc1	/	/	+
CN(C)C(=O)N1CCN(C(=O)c2ccccc2Sc2ccccc2C#N)CC1	.	.	/
COc1ccc(-c2c(C)oc3c(CN4CCN(CCO)CC4)c(O)ccc3c2=O)cc1OC	/	.	/
c1ccc(-c2ccccn2)nc1	.	.	/
O=C(COC(=O)c1cc(-c2ccco2)nc2ccccc12)NCc1ccccc1	.	/	/
O=S(=O)(c1ccccc1)c1nc(-c2cccs2)oc1NCC1CCCO1 (configuration not stated)	.	.	/
COc1ccc(C)cc1NC(=O)c1cnc2scc(C)n2c1=O	47.5	.	+
CCCn1c2ccccc2c2cc(C(=O)O)ccc21	/	.	/
CCOC(=O)CC(=O)CSc1nc(-c2cccnc2)ccc1C#N	/	.	+
CC(Sc1nc2ccccc2[nH]1)C(=O)O (configuration not stated)	.	/	/
CNC(=O)COC(=O)c1cc(-c2ccco2)nc2ccccc12	/	/	+
CS(=O)(=O)N1CCN(c2ccccc2NC(=O)C(c2ccccc2)c2ccccc2)CC1	.	/	/
CC(C)COCC1CC2(CC(C)(c3csc(N)n3)OC2=O)C(=O)O1 (configuration not stated)	/	.	/
CCN(CC)CC(=O)Nc1ccc(-c2nc3cc(NC(=O)CN(CC)CC)ccc3o2)cc1	.	.	/
O=C(NCc1ccco1)c1cc(-c2ccccc2)nc2ccccc12	.	/	/
COC(=O)c1cc(=O)nc2sc3ccccc3n12	.	.	/
Cn1ccnc1P(=S)(c1nccn1C)c1nccn1C	.	.	/
c1ccc2sc(N3CCOCC3)nc2c1	.	/	/
O=C(Cn1nc(C(F)F)cc1C1CC1)NCCC1=CCCCC1	.	.	/
Cc1nc2ccccc2n1C(=O)c1cc(-c2ccc(Br)cc2)nc2ccccc12	.	/	/
O=C(NCCN1CCOCC1)c1ccc(=O)oc1	43.1	.	+
SMILES	RmlCD inh mix	RT RNaseH block	RmlCD artifact
Cc1cc(C)c(C)c(S(=O)(=O)ON2C(=O)c3ccccc3C2=O)c1C	114.1	/	+
Cc1cc(C2C(C#N)=C(N)SC(N)=C2C#N)c(C)s1	/	.	/
COCCNC(=O)c1c(N)n(Cc2ccco2)c2nc3ccccc3nc12	.	/	/
CCCCN1Cc2cc(C(=O)c3cc(OC)ccc3O)cnc2NC1=O	.	/	/
CC(C)(C)NC(=S)Nc1ccc(Nc2ccccc2)cc1	.	/	/
CC(C)OC(=O)CC(=O)CSc1nc2c(cc1C#N)CCCC2	59	.	+
Cc1ccc2c(c1)CC1(CN2C)C(=O)OC2(CCCCC2)OC1=O	.	.	/
Cc1cc2nc(-c3ccc(SCC(=O)N4CCOCC4)nc3)[nH]c2cc1C	.	.	/
C=CCON1C(=O)c2ccccc2C1=O	.	/	/
Cc1ccnc(NC2(C(F)(F)F)N=C(c3ccccc3)NC2=O)c1 (configuration not stated)	.	/	/
CCn1c(=O)cc(SCC(=O)N2CCOCC2)c2ccccc21	.	.	/
Cc1cc(NS(=O)(=O)c2ccc(NC(=O)Cc3cccs3)cc2)no1	.	.	/
COc1cc(-c2nc3ccccn3c2/N=C/c2ccccc2)ccc1O	67	/	+
COCCOC(=O)C1=C(C)N=C2SCCC(=O)N2C1c1cccc(Br)c1 (configuration not stated)	.	.	/
Cc1noc(C)c1S(=O)(=O)NC1CCCc2ccccc21 (configuration not stated)	.	.	/
O=C(c1ccc(F)cc1)n1c(NCc2ccccc2)n[nH]c1=S	/	/	.
CCOc1ccc(-c2cc(C(=O)O)c3ccccc3n2)cc1	32	/	+
N#Cc1nc(-c2cccs2)oc1NCCCN1CCOCC1	66.7	.	+
O=C(NCCN1CCOCC1)c1ccc(F)cc1	.	/	/
CCCCC1=CC2=CC(=O)C(C)(OC(=O)CCc3ccccc3)C(=O)C2=CO1 (configuration not stated)	.	/	/
CCOC(=O)CNc1c(-c2ccc(Cl)cc2)nc2cnccn12	/	.	/
COc1cc(C(=O)Nc2cc(-c3nc4cc(C)ccc4o3)ccc2C)cc(OC)c1OC	/	.	/
N#Cc1c(C(F)(F)F)cc(C2CC2)[nH]c1=O	40	.	+
O=C(NCC1CCCO1)c1coc2nc3ccccc3nc12 (configuration not stated)	.	.	/
Cc1nn(-c2ccccc2)c(Cl)c1C(=O)OC(C)C(=O)NC(=O)NC1CCCCC1 (configuration not stated)	.	/	/
SMILES	RmlCD inh mix	RT RNaseH block	RmlCD artifact
O=C(Nc1cccnc1)c1coc(=O)c2ccccc12	61	.	+
CCCCCCCCCOC(=O)C[n+]1csc(CCO)c1C	.	/	/
CC1(C)CC2CC(C)(CN2c2ncnc3ccccc23)C1 (configuration not stated)	.	.	/
COc1ccccc1-c1c(C)oc2c(CN3CCN(CCO)CC3)c(O)ccc2c1=O	/	.	.
CCc1ccc2oc(=O)cc(CN3CCN(c4ccc(F)cc4)CC3)c2c1	.	.	/
CN(CCNC(=O)C1CCN(S(=O)(=O)c2cnc[nH]2)CC1)Cc1ccccc1	.	.	/
CC(C)(O[C@@H]1O[C@H](CO)[C@@H](O)[C@H](O)[C@H]1O)[C@H]1Cc2cc3ccc(=O)oc3cc2O1	56	/	+
CCC(CC)C(=O)N1CCCC(c2nc(-c3cccs3)no2)C1 (configuration not stated)	.	/	/
O=Cc1nc(-c2ccccc2Cl)n2ccccc12	.	/	/
O=C(COC(=O)Cc1ccsc1)NCC1CCCCC1	.	/	/
CCc1cc2c(=O)c(Oc3ccccc3F)c(C)oc2c(CN(C)C)c1O	72.5	.	+
COc1ccc(C(c2nnnn2C2CCCC2)N2CCc3ccccc3C2)cc1OC (configuration not stated)	.	.	/
O=c1oc2cc(O)ccc2c2c1CCCC2	126	.	+
CCOC(=O)c1c(N)n(CCN2CCCCC2)c2nc3ccccc3nc12	38.5	.	+
Cn1c(/C=N/n2cnnc2)nc2ccccc21	44	.	+
CC1CN(c2oc(-c3cccs3)nc2C#N)CC(C)O1 (configuration not stated)	74.6	.	+
O=C(Oc1ccc2c3c(c(=O)oc2c1)CCCC3)c1ccco1	110	.	+
CSc1nc2ccc(Cl)cc2[nH]1	.	/	/
COC(=O)C1=CNC=C(C(=O)OC)C1c1cccc(OC)c1	50	.	+
NS(=O)(=O)c1ccc(N2N=C(c3ccccc3)CC2c2ccc(F)cc2)cc1 (configuration not stated)	148.9	/	+
CCCCn1c(SCC(=O)Nc2cc(C)on2)nnc1-c1cccnc1	.	.	/
CCOC(=O)c1c(C)[nH]c(C(=O)COC(=O)c2ccccn2)c1C	.	/	/
